# Wnt act: activators of Wnt/beta-catenin signaling. Wnt/beta-catenin reporter cell assay, activator, plate reader. activation, % at 9.35 µM. 300,000 tested, 1.2% active. AID 743398; in the data active = activation above about 30%, passing the limit was not always enough; inconclusive = no clear call, values can overlap the other calls
# hgDAF-12 ag: agonists of H. glycines DAF-12 nuclear receptor; HEK293 GAL4-hgDAF12 UAS-luciferase reporter, agonist luminescence; normalized to butyrate control; 370,000 tested, 1.8% active; activation, % at 6.8 µM;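 active = activation above a cutoff set at the mean of all screened compounds plus 3 SD, cut at about 10% in these data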
# ssDAF12 agonist: activates DAF-12 receptor from parasite S. stercoralis. HEK293 ssDAF-12/GRIP1 lit1-tk-luc reporter, luminescence; % of 3 µM dafachronic acid response. activation, % at 6.8 µM. 370,000 tested, 1% active. AID 652126;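 active = activation above the mean over all tested compounds plus 3 SD, cut at about 0.9% in these data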
# esBAF inh: blocks esBAF chromatin remodeling in mouse ES cells; AID 602393; reporter increase, % at 12.5 µM; 350,000 tested, 2% active; Bmi1-luciferase knock-in reporter, 24 h; 100% = twice the neutral-well signal; in the data active = activation above about 40%; inconclusive = no clear call, values can overlap the other calls;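 also: a rise in the Bmi1 reporter signal indicates esBAF inhibition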
# DAX1 inh: DAX1 (NR0B1) inhibition, primary screen | inhibition, % at 6.8 µM | 370,000 tested, 1.1% active | HEK293T StAR-luciferase reporter, SF-1/DAX-1 repression relief | AID 652010;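 active = inhibition above the mean over all tested compounds plus 3 SD, cut at about 3.6% in these data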;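 also: higher inhibition means more luminescence from relief of DAX-1 repression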
# hcDAF12 agonist: H. contortus DAF-12 activation, primary screen; HEK293 hcDAF-12 lit1-tk-luc reporter, luminescence; 0% DMSO, 100% Δ7-dafachronic acid; activation, % at 6.8 µM; 370,000 tested, 1.4% active;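 active = activation above the mean of all tested compounds plus 3 SD, cut at about 5.5% in these data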
# A number is an active result; i = inactive; ? = inconclusive; nt = no result shown. The list is not random: actives were taken first. Their share in the collection is about 4.2%.
SMILES,Wnt act,hgDAF-12 ag,ssDAF12 agonist,esBAF inh,DAX1 inh,hcDAF12 agonist
CCCNC(=O)c1cc(C2CCCN(S(=O)(=O)c3ccccc3)C2)on1 (stereo not given),i,i,i,i,i,i
CC(=O)Nc1ccc(N=Nc2c(C)[nH]n(C(N)=S)c2=O)cc1,i,i,i,49.2,i,i
Cc1ccc(NC(=O)c2ccc3nc[nH]c3c2)cc1C,i,i,i,88,i,5.9
O=C(O)c1cccc2c1-c1ccc(Cl)cc1C2=O,i,i,i,nt,i,i
C[C@@H]1CN([C@H](C)CO)C(=O)c2cc(NC(=O)NC3CCCCC3)ccc2O[C@@H](C)CCCCO[C@H]1CN(C)Cc1ccncc1,nt,nt,nt,i,nt,nt
O=C(CNC(=O)c1ccccc1)N=Nc1c(O)[nH]c2ccc(Br)cc12,i,i,i,i,i,i
Cc1nc(NC(=O)C2CC2)sc1C(=O)Nc1ccccc1Cl,i,i,i,53.1,i,i
Nc1ccc2nc(-c3ccccc3)cnc2c1,71.7,i,i,nt,i,i
Cn1c2ccccc2c2cc(C(=O)O)ccc21,nt,i,i,i,i,5.9
COCc1nc(-c2ccc(-c3ccc(C)cc3)nc2OC)no1,38.8,i,i,42.7,i,i
CC(C)(C)N(NC(=O)NCCCl)C(=O)c1ccccc1Cl,nt,i,i,nt,i,i
CCOc1ccc2nc(NC(=O)c3ccc(OCC4CCCO4)cc3)sc2c1 (stereo not given),nt,i,i,i,i,i
CO[C@@H]1CN(C)C(=O)c2ccc(NC(=O)C3CCCC3)cc2OC[C@H](C)N(CCC(F)(F)F)C[C@H]1C,nt,nt,nt,i,nt,nt
COc1ccc(C(CNC(=O)c2ccc(S(=O)(=O)Nc3ccccc3OC)cc2)N2CCCC2)cc1 (stereo not given),i,i,i,i,4.2,i
CN(C)CC(=O)Nc1ccc2c(c1)[C@H]1C[C@@H](CC(=O)N3CCOCC3)O[C@@H](CO)[C@H]1O2,nt,nt,nt,i,nt,nt
COc1ccc(C2=Nc3ccccc3OC2)cc1,i,i,i,64,i,i
Cc1c(/C(O)=C2/C(=O)C(=O)N(Cc3cccnc3)C2c2cccs2)cnn1-c1ccccc1 (stereo not given),i,i,i,46,i,i
CN1C(=O)C(O)(CC(=O)c2cccnc2)c2ccccc21 (stereo not given),nt,i,i,i,i,i
O=C(C[C@H]1C[C@@H]2c3cc(NC(=O)c4cccnc4)ccc3O[C@@H]2[C@@H](CO)O1)NCC(F)(F)F,nt,nt,nt,i,nt,nt
c1csc(-c2cnc3ccccc3n2)c1,55,i,i,nt,i,i
Cc1ccc(S(=O)(=O)N(C)C[C@@H]2OCCCC[C@H](C)Oc3ccc(NC(=O)Nc4ccccc4)cc3C(=O)N([C@H](C)CO)C[C@H]2C)cc1,nt,nt,nt,i,nt,nt
Nc1[nH]n(-c2ccccc2)c(=O)c1N=Nc1ccccc1,55,i,1.3,54,i,i
O=C(CC1Sc2ccccc2NC1=O)Nc1cccnc1 (stereo not given),i,i,i,nt,i,i
Cc1c(C(=O)c2ccccc2C(=O)O)sc2ccccc12,i,i,i,i,i,i
CCn1c(SCC(=O)Nc2ccc(C(C)=O)cc2)nc2c([nH]c3ccccc32)c1=O,i,i,i,i,i,5.8
SMILES,Wnt act,hgDAF-12 ag,ssDAF12 agonist,esBAF inh,DAX1 inh,hcDAF12 agonist
CNC[C@@H]1Oc2cc(C#CCC(C)C)ccc2S(=O)(=O)N([C@H](C)CO)C[C@H]1C,nt,nt,nt,i,nt,nt
COc1ccc(-c2nc(NC3=NCCCCC3)sc2C)cc1,i,i,i,nt,i,i
CCOc1ccc2nc(NC(=O)C3(C)CC3(Br)Br)sc2c1 (stereo not given),i,i,i,nt,i,i
O=C(c1ccc2nc(Cc3cccc(Cl)c3)oc2c1)N1CCOCC1,i,i,i,nt,3.9,6.0
O=C(C[C@@H]1CC[C@H]2[C@@H](COC[C@@H](O)CN2C(=O)Nc2ccccc2)O1)NCCCN1CCOCC1,nt,nt,nt,i,nt,nt
Cn1cnc(S(=O)(=O)N2CCCC(c3cc(C(=O)Nc4ccc(F)c(Cl)c4)no3)C2)c1 (stereo not given),i,i,i,53,i,i
CCc1ccc(NC(=O)c2[nH]c(C)c(C(C)=O)c2C)cc1,i,12.9,i,i,i,i
C[C@@H](NC(=O)C[C@H]1C[C@H]2c3cc(NC(=O)CC4CC4)ccc3O[C@H]2[C@@H](CO)O1)c1ccccc1,nt,nt,nt,i,nt,nt
O=C(Cc1ccc(Cl)c(Cl)c1)OCC(=O)c1ccc[nH]1,nt,i,i,i,i,i
CC(=O)Nc1cccc(-c2nnc(-c3ccccc3)o2)c1,35,12,i,?,i,i
O=C(Cc1ccccc1[N+](=O)[O-])N1CCc2ccccc2C1,i,11,1.1,nt,i,i
COc1ccc(C(CNC(=O)c2cccc(S(=O)(=O)N3CCOCC3)c2)N2CCCC2)cc1 (stereo not given),i,i,i,i,i,i
CN(C)CC(=O)N1[C@@H]2c3ccc(-c4ccc(F)cc4)c(=O)n3C[C@@H]2[C@@H](CO)[C@@H]1C(=O)NC1CCC1,nt,nt,nt,i,nt,nt
Cc1cn(CCC(=O)Nc2ccccc2N2CCOCC2)c2ccccc12,i,i,i,nt,i,6.0
Cc1cccc(NC(=O)c2cc3ccccc3oc2=O)c1,i,11,i,i,i,i
O=C(Nc1ccc(N2CCOCC2)cc1)c1ccc(Br)o1,i,12,i,i,i,i
C/C=C/c1ccc([C@@H]2[C@@H](C#N)N(C(=O)Cc3ccccn3)[C@@H]2CO)cc1,nt,nt,nt,i,nt,nt
CSc1nnc2c(n1)c(C)nn2-c1cccc(C)c1,37.5,i,i,45.3,i,i
O=C(Nc1ccc2c(c1)[C@@H]1C[C@H](CC(=O)N3CCCCC3)O[C@@H](CO)[C@@H]1O2)c1ccc2c(c1)OCO2,nt,nt,nt,i,nt,nt
CCCCn1c(N)c(N(CC(C)C)C(=O)c2ccc(S(=O)(=O)N(CC)c3ccccc3)cc2)c(=O)[nH]c1=O,i,i,1.4,i,i,i
O=C(Nc1ccc(F)cc1)N[C@@H]1CC[C@@H](CC(=O)N2CCOCC2)O[C@@H]1CO,nt,nt,nt,i,nt,nt
C=CCn1c(C)cc(C(=O)CSc2nc3ccccc3c(=O)[nH]2)c1C,44.1,i,i,i,i,i
Cc1ccc(NC(=O)c2ccc(Nc3ccccc3F)nc2)cc1,38,i,1.2,nt,i,i
CC1(C(=O)NCc2ccc3c(c2)OCO3)CCN1C(=O)C1(c2ccc(Cl)cc2)CC1 (stereo not given),i,i,i,i,i,i
O=C(C[C@@H]1CC[C@@H](NC(=O)Nc2ccc(F)cc2)[C@@H](CO)O1)NCc1cccc(F)c1,nt,nt,nt,i,nt,nt
Cc1cc(C(=O)CSc2n[nH]c(N)n2)c(C)n1-c1cc(F)ccc1F,i,i,i,50.5,i,i
Cc1onc(-c2ccccc2)c1C(=O)OCC(=O)c1ccc(F)cc1,i,i,3.5,i,i,i
COCC#Cc1cnc2c(c1)C(=O)N([C@@H](C)CO)C[C@H](C)[C@H](CN(C)Cc1ccc3c(c1)OCO3)O2,nt,nt,nt,i,nt,nt
Cc1cc(C(=O)Nc2cccc3c2O[C@@H](CN(C)C(=O)Nc2c(C)noc2C)[C@H](C)CN([C@H](C)CO)C3=O)n(C)n1,nt,nt,nt,i,nt,nt
O=C(c1cc(-c2ccc3c(c2)OCO3)on1)N1CCCCC1,i,i,i,i,i,5.8
